# Assays:
# [1] = target: Ribosomal protein S6 kinase alpha-1 (Homo sapiens) (UniProt Q15418); details: at 1 µM
# [2] = target: Ribosomal protein S6 kinase alpha-1 (Homo sapiens) (UniProt Q15418); details: at 10 µM
# [3] = target: Ribosomal protein S6 kinase alpha-3 (Homo sapiens) (UniProt P51812); details: at 1 µM
# [4] = target: Ribosomal protein S6 kinase alpha-3 (Homo sapiens) (UniProt P51812); details: at 10 µM
# [5] = target: Ribosomal protein S6 kinase alpha-2 (Homo sapiens) (UniProt Q15349); details: at 1 µM
# Sequence of Ribosomal protein S6 kinase alpha-2 (Homo sapiens) (Q15349 whole entry): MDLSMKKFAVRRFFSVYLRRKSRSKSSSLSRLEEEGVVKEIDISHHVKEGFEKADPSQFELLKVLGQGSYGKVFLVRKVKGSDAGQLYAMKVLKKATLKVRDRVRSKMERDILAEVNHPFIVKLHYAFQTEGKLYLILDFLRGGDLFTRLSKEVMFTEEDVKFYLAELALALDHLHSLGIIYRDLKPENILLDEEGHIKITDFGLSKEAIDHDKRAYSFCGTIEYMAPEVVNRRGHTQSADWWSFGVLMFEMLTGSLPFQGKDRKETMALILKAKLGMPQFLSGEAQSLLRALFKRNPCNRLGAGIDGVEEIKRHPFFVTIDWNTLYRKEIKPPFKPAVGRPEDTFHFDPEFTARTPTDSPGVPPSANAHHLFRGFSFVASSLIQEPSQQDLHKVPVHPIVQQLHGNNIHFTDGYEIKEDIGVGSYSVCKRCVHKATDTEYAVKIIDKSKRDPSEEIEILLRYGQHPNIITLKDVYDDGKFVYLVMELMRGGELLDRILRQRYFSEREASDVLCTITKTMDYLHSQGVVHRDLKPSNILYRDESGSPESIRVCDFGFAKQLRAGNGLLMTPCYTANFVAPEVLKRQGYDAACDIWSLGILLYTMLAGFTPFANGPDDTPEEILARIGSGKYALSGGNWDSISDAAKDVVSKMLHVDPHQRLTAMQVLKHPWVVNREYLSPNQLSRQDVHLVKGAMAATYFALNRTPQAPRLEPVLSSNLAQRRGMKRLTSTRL
# [6] = target: Ribosomal protein S6 kinase alpha-2 (Homo sapiens) (UniProt Q15349); details: at 10 µM
# [7] = target: Ribosomal protein S6 kinase alpha-6 (Homo sapiens) (UniProt Q9UK32); details: at 1 µM
# Sequence of Ribosomal protein S6 kinase alpha-6 (Homo sapiens) (Q9UK32 whole entry): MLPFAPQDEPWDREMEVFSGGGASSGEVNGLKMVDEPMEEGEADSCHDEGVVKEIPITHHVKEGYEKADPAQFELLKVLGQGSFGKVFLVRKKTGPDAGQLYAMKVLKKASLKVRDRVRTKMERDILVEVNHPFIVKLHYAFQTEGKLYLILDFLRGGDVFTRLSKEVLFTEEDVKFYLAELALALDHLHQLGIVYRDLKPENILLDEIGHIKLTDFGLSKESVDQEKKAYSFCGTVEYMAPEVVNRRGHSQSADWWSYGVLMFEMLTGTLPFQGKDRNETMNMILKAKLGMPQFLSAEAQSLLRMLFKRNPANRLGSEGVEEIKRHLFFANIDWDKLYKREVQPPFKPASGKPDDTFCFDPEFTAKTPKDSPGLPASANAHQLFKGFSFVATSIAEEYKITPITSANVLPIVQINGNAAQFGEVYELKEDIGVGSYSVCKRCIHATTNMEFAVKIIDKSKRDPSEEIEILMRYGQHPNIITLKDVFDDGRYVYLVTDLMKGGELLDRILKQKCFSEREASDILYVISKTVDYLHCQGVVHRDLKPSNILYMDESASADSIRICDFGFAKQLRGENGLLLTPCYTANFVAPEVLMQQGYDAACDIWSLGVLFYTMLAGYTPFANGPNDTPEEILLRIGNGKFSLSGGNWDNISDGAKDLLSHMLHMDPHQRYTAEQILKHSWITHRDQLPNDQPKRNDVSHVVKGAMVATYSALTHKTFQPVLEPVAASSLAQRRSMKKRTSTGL
# [8] = target: Ribosomal protein S6 kinase alpha-6 (Homo sapiens) (UniProt Q9UK32); details: at 10 µM
# [9] = target: Mitogen-activated protein kinase 14 (Homo sapiens) (UniProt Q16539); details: at 1 µM
# Sequence of Mitogen-activated protein kinase 14 (Homo sapiens) (Q16539 whole entry): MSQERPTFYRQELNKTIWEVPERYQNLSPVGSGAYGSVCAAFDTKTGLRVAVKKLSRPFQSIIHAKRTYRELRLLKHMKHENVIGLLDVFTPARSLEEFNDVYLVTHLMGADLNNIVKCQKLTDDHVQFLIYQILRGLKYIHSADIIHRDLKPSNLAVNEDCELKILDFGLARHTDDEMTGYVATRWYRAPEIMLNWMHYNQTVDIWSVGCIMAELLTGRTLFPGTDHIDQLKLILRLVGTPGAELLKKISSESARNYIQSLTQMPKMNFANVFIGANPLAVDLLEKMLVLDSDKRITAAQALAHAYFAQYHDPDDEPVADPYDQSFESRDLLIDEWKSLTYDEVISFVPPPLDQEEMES
# [10] = target: Mitogen-activated protein kinase 14 (Homo sapiens) (UniProt Q16539); details: at 10 µM
# [11] = target: Mitogen-activated protein kinase 11 (Homo sapiens) (UniProt Q15759); details: at 1 µM
# Sequence of Mitogen-activated protein kinase 11 (Homo sapiens) (Q15759 whole entry): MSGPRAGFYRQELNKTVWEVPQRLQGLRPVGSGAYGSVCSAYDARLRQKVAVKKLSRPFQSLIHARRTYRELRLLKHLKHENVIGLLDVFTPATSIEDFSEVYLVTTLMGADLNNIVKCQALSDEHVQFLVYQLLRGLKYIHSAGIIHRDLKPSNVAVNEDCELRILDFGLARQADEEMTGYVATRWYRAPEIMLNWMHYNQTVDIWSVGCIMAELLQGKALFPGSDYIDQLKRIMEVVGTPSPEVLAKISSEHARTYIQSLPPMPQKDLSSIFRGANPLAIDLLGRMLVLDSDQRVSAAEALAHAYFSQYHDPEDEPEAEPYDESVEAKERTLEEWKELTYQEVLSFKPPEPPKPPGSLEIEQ
# [12] = target: Mitogen-activated protein kinase 11 (Homo sapiens) (UniProt Q15759); details: at 10 µM
# [13] = target: T1, Mitogen-activated protein kinase 13 (Homo sapiens) (UniProt O15264); details: at 1 µM
# T1 sequence (whole entry): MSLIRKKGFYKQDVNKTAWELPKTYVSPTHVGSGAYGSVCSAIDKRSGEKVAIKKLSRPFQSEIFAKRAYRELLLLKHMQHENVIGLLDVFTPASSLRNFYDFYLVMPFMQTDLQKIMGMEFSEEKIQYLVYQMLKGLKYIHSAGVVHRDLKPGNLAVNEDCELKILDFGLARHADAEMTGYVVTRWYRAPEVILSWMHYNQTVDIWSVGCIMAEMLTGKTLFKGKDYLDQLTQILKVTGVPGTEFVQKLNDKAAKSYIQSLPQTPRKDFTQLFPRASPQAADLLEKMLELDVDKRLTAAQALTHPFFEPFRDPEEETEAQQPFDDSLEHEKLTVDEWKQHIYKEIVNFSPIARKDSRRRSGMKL
# [14] = target: T1, Mitogen-activated protein kinase 13 (Homo sapiens); details: at 10 µM
# [15] = target: T2, Serine/threonine-protein kinase Sgk1 (Homo sapiens) (UniProt O00141); details: at 1 µM
# T2 sequence (whole entry): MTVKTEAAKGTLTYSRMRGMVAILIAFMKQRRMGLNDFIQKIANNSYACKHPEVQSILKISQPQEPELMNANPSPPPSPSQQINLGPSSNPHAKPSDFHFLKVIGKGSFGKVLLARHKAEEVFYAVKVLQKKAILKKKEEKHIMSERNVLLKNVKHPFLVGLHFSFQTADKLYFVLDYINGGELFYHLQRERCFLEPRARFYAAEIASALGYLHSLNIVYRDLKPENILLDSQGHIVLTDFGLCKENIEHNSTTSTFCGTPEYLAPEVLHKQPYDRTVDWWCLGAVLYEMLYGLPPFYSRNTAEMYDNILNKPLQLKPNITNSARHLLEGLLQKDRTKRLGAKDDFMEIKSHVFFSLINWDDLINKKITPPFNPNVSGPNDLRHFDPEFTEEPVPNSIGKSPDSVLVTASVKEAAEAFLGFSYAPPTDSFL
# [16] = target: T2, Serine/threonine-protein kinase Sgk1 (Homo sapiens); details: at 10 µM
# [17] = target: T3, Serine/threonine-protein kinase Sgk2 (Homo sapiens) (UniProt Q9HBY8); details: at 1 µM
# T3 sequence (whole entry): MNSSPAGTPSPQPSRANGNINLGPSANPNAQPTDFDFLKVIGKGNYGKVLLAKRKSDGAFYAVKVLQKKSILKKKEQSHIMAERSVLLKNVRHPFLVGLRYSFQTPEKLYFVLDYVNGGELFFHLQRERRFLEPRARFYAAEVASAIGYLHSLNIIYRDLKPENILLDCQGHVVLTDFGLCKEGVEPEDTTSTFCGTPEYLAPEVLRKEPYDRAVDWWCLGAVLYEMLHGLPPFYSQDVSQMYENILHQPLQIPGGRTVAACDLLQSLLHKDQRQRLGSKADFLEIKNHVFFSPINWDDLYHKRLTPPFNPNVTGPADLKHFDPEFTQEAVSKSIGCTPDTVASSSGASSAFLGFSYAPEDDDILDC
# [18] = target: T3, Serine/threonine-protein kinase Sgk2 (Homo sapiens); details: at 10 µM
# [19] = target: T4, Serine/threonine-protein kinase Sgk3 (Homo sapiens) (UniProt Q96BR1); details: at 10 µM
# T4 sequence (whole entry): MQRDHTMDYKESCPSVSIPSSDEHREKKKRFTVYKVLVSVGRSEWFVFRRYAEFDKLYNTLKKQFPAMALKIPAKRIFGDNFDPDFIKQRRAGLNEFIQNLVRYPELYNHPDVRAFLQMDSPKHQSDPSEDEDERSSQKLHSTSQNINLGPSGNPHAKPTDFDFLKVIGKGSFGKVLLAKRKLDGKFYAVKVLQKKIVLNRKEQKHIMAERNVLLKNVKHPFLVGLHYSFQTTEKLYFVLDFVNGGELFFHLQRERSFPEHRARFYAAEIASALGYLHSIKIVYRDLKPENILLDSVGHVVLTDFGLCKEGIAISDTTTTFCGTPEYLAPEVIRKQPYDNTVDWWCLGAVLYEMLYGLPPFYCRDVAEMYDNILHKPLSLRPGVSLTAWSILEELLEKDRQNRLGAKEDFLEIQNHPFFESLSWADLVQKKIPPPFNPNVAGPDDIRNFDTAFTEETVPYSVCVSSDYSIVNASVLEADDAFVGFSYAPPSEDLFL
# [20] = target: Serine/threonine-protein kinase SIK1 (Homo sapiens) (UniProt P57059); details: at 1 µM
# Sequence of Serine/threonine-protein kinase SIK1 (Homo sapiens) (P57059 whole entry): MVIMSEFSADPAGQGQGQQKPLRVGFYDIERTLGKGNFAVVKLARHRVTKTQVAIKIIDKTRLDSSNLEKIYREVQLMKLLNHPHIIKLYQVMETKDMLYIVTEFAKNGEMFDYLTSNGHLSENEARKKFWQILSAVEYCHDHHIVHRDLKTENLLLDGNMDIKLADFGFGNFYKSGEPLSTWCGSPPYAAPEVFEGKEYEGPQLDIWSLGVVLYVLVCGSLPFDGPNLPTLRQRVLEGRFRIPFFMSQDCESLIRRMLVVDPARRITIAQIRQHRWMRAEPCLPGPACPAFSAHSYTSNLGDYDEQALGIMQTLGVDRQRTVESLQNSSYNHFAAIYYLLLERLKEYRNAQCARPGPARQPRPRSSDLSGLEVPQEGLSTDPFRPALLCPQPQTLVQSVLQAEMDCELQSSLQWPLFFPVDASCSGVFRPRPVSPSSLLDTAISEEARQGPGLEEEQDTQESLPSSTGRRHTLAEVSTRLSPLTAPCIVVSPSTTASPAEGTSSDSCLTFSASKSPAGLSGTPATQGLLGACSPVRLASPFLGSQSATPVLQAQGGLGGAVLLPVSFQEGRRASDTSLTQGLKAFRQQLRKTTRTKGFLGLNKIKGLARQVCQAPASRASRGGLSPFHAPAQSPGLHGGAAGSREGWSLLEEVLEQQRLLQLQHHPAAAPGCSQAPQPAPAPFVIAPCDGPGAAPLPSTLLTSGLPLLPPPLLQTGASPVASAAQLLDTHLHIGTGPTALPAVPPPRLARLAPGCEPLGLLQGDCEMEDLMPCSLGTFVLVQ
# Sequence of Ribosomal protein S6 kinase alpha-3 (Homo sapiens) (P51812 whole entry): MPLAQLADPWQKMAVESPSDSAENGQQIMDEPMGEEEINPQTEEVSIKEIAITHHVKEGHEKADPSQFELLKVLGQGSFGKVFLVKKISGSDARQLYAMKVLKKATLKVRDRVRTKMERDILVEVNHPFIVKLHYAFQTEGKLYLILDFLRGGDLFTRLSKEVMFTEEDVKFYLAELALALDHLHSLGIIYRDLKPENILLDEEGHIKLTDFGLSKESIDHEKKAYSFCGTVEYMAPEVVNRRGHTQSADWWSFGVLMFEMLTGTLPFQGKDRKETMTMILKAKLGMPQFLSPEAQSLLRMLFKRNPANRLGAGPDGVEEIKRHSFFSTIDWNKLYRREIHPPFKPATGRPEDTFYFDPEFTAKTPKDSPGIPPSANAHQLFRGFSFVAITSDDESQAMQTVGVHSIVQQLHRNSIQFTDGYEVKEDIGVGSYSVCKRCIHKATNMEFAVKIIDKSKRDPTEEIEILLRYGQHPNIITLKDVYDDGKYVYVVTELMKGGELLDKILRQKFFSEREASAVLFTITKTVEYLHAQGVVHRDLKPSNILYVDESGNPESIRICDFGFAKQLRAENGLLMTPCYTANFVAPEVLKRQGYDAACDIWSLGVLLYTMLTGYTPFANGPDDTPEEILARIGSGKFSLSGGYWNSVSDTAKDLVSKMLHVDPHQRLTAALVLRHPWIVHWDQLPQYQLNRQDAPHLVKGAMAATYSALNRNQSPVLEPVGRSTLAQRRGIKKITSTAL
# Sequence of Ribosomal protein S6 kinase alpha-1 (Homo sapiens) (Q15418 whole entry): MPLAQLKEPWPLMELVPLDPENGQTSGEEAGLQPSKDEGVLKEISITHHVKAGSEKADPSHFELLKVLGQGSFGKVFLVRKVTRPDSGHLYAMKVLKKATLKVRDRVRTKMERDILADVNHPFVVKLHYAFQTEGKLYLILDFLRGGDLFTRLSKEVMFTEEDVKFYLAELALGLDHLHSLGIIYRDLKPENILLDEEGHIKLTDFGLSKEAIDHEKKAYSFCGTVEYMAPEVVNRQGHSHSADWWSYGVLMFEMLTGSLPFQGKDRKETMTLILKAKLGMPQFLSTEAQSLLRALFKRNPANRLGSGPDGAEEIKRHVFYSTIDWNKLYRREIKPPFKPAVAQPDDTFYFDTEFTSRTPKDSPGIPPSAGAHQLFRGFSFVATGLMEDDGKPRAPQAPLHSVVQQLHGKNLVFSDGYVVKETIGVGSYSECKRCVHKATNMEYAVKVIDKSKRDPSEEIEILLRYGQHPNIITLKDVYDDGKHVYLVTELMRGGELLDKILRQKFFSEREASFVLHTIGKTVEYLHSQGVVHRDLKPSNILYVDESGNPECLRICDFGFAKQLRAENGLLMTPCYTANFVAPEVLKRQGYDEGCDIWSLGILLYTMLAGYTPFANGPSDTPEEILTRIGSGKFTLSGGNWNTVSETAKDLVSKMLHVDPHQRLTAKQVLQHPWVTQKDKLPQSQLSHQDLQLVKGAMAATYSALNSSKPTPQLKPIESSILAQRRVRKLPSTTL
SMILES,residual activity [1] [%],residual activity [2] [%],residual activity [3] [%],residual activity [4] [%],residual activity [5] [%],residual activity [6] [%],residual activity [7] [%],residual activity [8] [%],residual activity [9] [%],residual activity [10] [%],residual activity [11] [%],residual activity [12] [%],residual activity [13] [%],residual activity [14] [%],residual activity [15] [%],residual activity [16] [%],residual activity [17] [%],residual activity [18] [%],residual activity [19] [%],residual activity [20] [%]
CCOc1cc2ncnc(Nc3cccc(Br)c3)c2cc1OCC,100,72,102,40,90,48,92,46,57,13,94,50,91,90,107,89,68,60,73,83
O=C1NC(=O)c2c1c1c3ccccc3[nH]c1c1[nH]c3cc(Br)ccc3c21,63,49,49,43,44,32,83,82,93,85,105,107,101,94,44,50,64,69,78,111
CC[n+]1c(/C=C/N(C)c2ccccc2)n(-c2ccccc2)c2ccc(-c3nc4ccccc4s3)cc21,114,84,94,64,117,97,102,87,111,73,107,101,105,97,118,65,109,80,69,115
Nc1ccc2ncnc(NCCc3ccc(Oc4ccccc4)cc3)c2c1,58,41,49,45,89,65,66,77,90,91,107,101,112,96,88,125,110,74,86,112
CC(=O)O/N=C1\C(=C2\C(=O)Nc3cc(Br)ccc32)Nc2ccccc21,105,59,40,28,71,34,74,89,88,85,94,100,99,89,69,56,83,48,65,57
Nc1n[nH]c2nnc(-c3c(-c4ccccc4)nn4ccccc34)cc12,108,93,111,96,90,68,102,88,78,33,94,66,99,88,95,123,87,64,80,85
O=C(Nc1cccc(Nc2nccc(Nc3cccc(C(F)(F)F)c3)n2)c1)C1CC1,78,36,45,27,106,62,96,128,79,59,103,88,107,95,84,66,108,89,78,58
CC(C)n1cnc2/c(=N/c3cccc(Cl)c3)nc(NCCO)[nH]c21,50,22,15,6,6,2,34,21,84,74,101,94,103,99,89,110,105,83,82,90
NC(=O)c1ccc2[nH]c(-c3ccc(Oc4ccc(Cl)cc4)cc3)nc2c1,91,67,30,11,18,5,27,29,90,84,99,101,105,101,90,174,112,104,103,108
O=C(Nc1cccc(Nc2cc(Nc3cccc(C(F)(F)F)c3)ncn2)c1)C1CC1,105,79,106,66,99,55,103,99,80,40,92,48,107,97,112,85,83,69,128,107
N#C/C(=C(\N)Sc1ccc(N)cc1)c1ccccc1C(F)(F)F,40,42,28,15,53,48,103,104,87,82,104,101,95,90,81,98,100,117,93,104
O=[N+]([O-])c1ccc(-c2nc(-c3ccc(F)cc3)c(-c3ccncc3)[nH]2)cc1,101,104,60,62,103,97,91,83,1,2,5,3,102,99,81,104,120,94,95,130
CC(C)n1cnc2c(NCc3ccccc3)nc(NCCCO)nc21,102,82,101,87,101,72,81,91,87,82,100,109,76,90,97,105,79,67,76,116
COc1ccc(OC)c2c(=S)c3ccccc3[nH]c12,116,106,99,107,90,88,98,98,88,91,112,96,104,97,90,82,97,93,83,118
CO[C@H]1C[C@@H]2CC[C@@H](C)[C@@](O)(O2)C(=O)C(=O)N2CCCC[C@H]2C(=O)O[C@H]([C@H](C)C[C@@H]2CC[C@@H](O)[C@H](OC)C2)CC(=O)[C@H](C)/C=C(\C)[C@@H](O)[C@@H](OC)C(=O)[C@H](C)C[C@H](C)/C=C/C=C/C=C/1C,110,112,44,55,102,90,105,112,72,83,97,103,110,95,93,213,124,149,148,101
O=C1NC(=O)c2cc(Nc3ccc(F)cc3)c(Nc3ccc(F)cc3)cc21,87,91,123,77,103,78,101,100,57,23,95,72,98,89,108,76,97,67,96,98
COc1ccc(CNc2nc(N(CCO)CCO)nc3c2ncn3C(C)C)cc1,90,59,31,22,11,5,84,56,96,89,100,92,100,105,73,116,107,80,85,93
O=c1cc(-c2cccc3c2Sc2ccccc2S3)oc(N2CCOCC2)c1,87,94,106,93,98,99,96,87,103,99,111,109,107,105,103,100,91,72,78,137
Oc1c2ccccc2c2c3c(cccc13)N=N2,86,64,54,32,58,22,43,52,96,85,88,79,96,73,60,24,71,33,58,96
Cc1ccc(NC2=CC(=O)c3sc(C)nc3C2=O)cc1,104,78,117,123,101,102,72,111,97,93,102,100,98,96,87,92,103,82,83,109
CC#CC(=O)Nc1cc2c(Nc3ccc(F)c(Cl)c3)ncnc2cn1,113,101,104,107,99,96,116,105,91,98,90,86,107,96,95,106,100,77,88,81
COc1ccc(S(=O)(=O)N(CCO)c2ccccc2CN(C)C/C=C/c2ccc(Cl)cc2)cc1,119,103,60,61,106,92,108,90,93,96,94,88,106,92,85,89,115,96,78,119
CO[C@@H]1[C@H](N(C)C(=O)c2ccccc2)C[C@H]2O[C@]1(C)n1c3ccccc3c3c4c(c5c6ccccc6n2c5c31)C(=O)NC4,0,1,1,0,1,0,0,3,71,78,86,98,92,77,57,18,80,46,78,4
Ic1cccc(CSc2nnc(-c3ccncc3)o2)c1,55,46,39,28,30,24,97,100,90,79,102,92,104,94,71,64,84,78,81,92

# Source: ChEMBL document CHEMBL2218924, “A broad activity screen in support of a chemogenomic map for kinase signalling research and drug discovery” (Biochem J, 2013)
